In PubChem BioAssay (Tox21):
Inconclusive results are not listed. Active and inactive are the calls of the source. Unless noted, calls follow the shape of the full dose curve. Where a SMILES comes first, the peptide text is derived from it. [ ]: non-standard residue; d: D form. pGlu = O=C1CC[C@@H](C(=O)O)N1

Test system: not listed separately
Test: qHTS assay to identify small molecule antagonists of the estrogen receptor beta (ER-beta) signaling pathway - cell viability counter screen (AID 1259382; active = well fitted cell-killing curve with a large enough effect in the repeat runs;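 also: HEK293T cells carrying ER-beta-UAS-bla reporter stimulated with estradiol; nearly all actives have a fitted effect of over 55% in size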)
Conditions: ER-beta-UAS-bla HEK293T viability, CellTiter-Glo luminescence, 16 h; series mostly up to 92.4 µM; activity change, negative = cytotoxicity: at the top concentration
How it was run: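 Cytotoxicity counter screen multiplexed with the beta-lactamase antagonist assay: GripTite HEK293T ER-beta-bla cells were treated 16 hr with test chemicals in the presence of 1nM 17-beta-estradiol, and viability was measured by CellTiter-Glo.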
% is scaled to controls: 0 for no effect and ±100 for the full control effect.

Row | Structure (SMILES) | activity change, negative = cytotoxicity
1 | CC1(C)OC[C@@H](COC(=O)CCc2ccc(OC[C@@H](O)CNCCNC(=O)N3CCOCC3)cc2)O1 | 0.833% [at 42.5 µM] (inactive)
2 | CCC(C(=O)NC(=O)NC(C)=O)c1ccccc1 (centres undefined) | -0.873% [at 42.5 µM] (inactive)
3 | CC(C)(N)C#N | 1.42% (inactive)
4 | CN1C(C)(C)CC(O)CC1(C)C | 1.55% (inactive)
5 | O=C(c1ccccc1)C1(O)CCCCC1 | 5.86% (inactive)
6 | [O-][n+]1cccc(CO)c1 | 5.87% [at 42.5 µM] (inactive)
7 | CCNC(=O)[C@@H]1CCCN1C(=O)[C@H](CCCN=C(N)N)NC(=O)[C@H](CC(C)C)NC(=O)CNC(=O)[C@H](Cc1ccc(O)cc1)NC(=O)[C@H](CO)NC(=O)[C@H](Cc1c[nH]c2ccccc12)NC(=O)[C@H](Cc1cnc[nH]1)NC(=O)[C@@H]1CCC(=O)N1 ([pGlu]HWSYGLRP-NHEt) | 0.0334% [at 42.5 µM] (inactive)
8 | CC(C)CC(C)(N)C#N (centres undefined) | 6.5% (inactive)
9 | O=C(O)CCSCCC(=O)O | 1.79% (inactive)
10 | CC(COc1ccccc1)NN (centres undefined) | -0.0007% [at 42.5 µM] (inactive)
11 | C=CC(=O)OCCCl | -7.1% (inactive)
12 | NS(=O)(=O)Cc1noc2ccccc12 | 11.3% [at 42.5 µM] (inactive)
13 | CCNS(=O)(=O)c1ccc(C)cc1 | -0.58% (inactive)
14 | CC(=O)NC(=O)c1ccccc1O | -0.853% [at 42.5 µM] (inactive)
15 | OCCCCCO | 0.175% (inactive)
16 | O=C(CO)[C@@H](O)[C@H](O)[C@H](O)CO | 3.25% (inactive)
17 | C=CC(C)(CCC=C(C)C)OC(=O)CC (centres undefined) | 9.83% (inactive)
18 | CN(C)[C@@H]1C(=O)C(C(=O)NCN2CCCC2)=C(O)[C@@]2(O)C(=O)C3=C(O)c4c(O)cccc4[C@@](C)(O)C3C[C@@H]12 (some centres undefined) | -1.52% [at 42.5 µM] (inactive)
19 | Clc1cc(Cl)cc(Cl)c1 | -0.0878% (inactive)

Row | Structure (SMILES) | activity change, negative = cytotoxicity
20 | O=C1CCCCCCCCCCCCCCO1 | 6.5% (inactive)
21 | CCCO[Si](OCCC)(OCCC)OCCC | 7.68% (inactive)
22 | C=COCC1CCC(COC=C)CC1 (centres undefined) | 0.24% (inactive)
23 | O=Cc1cccc(Br)c1 | -11.2% (inactive)
24 | C[N+](C)(CCOc1ccccc1)Cc1cccs1 | -1.1% [at 42.5 µM] (inactive)
25 | CN1CCC(=C2c3ccccc3CCc3cccnc32)CC1 | 0.405% [at 42.5 µM] (inactive)
26 | CCCCc1ccc2c(n1)[C@@H](c1ccc(OC)cc1C[C@H](C)C(=O)O)[C@H](C(=O)O)[C@H]2c1ccc2c(c1)OCO2 | 1.91% (inactive)
27 | CC(=O)c1ccc2ccccc2c1 | -4.97% (inactive)
28 | CC(C)c1ccc2ncccc2c1 | 2.46% (inactive)
29 | c1ccc(Cc2ccccc2)cc1 | -0.0225% (inactive)
30 | C=C(C)C(=O)OCC1CCCO1 (centres undefined) | 5.82% (inactive)
31 | CN(C)CCCN(C)CCCN(C)C | 1.15% (inactive)
32 | O=S(=O)(O)c1cc(O)c(O)c(S(=O)(=O)O)c1 | -1.62% (inactive)
33 | O=[N+]([O-])c1cncn1CCN1CCOCC1 | 4.66% [at 42.5 µM] (inactive)
34 | CCOC(=O)OC(C)OC1=C(C(=O)Nc2ccccn2)N(C)S(=O)(=O)c2ccccc21 (centres undefined) | 0.0291% [at 42.5 µM] (inactive)
35 | CCC(C)(CCCC(C)C)OC(C)=O (centres undefined) | -1.21% (inactive)
36 | CC1(C)[C@@H]2CC[C@@]1(C)[C@H](O)C2 | 0.608% (inactive)
37 | CCN[C@H]1C[C@H](C)S(=O)(=O)c2sc(S(N)(=O)=O)cc21 | 2.02% [at 42.5 µM] (inactive)
38 | O=CN(CCO)CCO | 0.44% (inactive)

Target: Estrogen receptor (Homo sapiens) (UniProt P03372)
Test: qHTS assay to identify small molecule agonists of the estrogen receptor alpha (ER-alpha) signaling pathway in the presence of an antagonist (AID 1259383); also: top concentration of the series differs between compounds; nearly all actives have a fitted effect of over 15% in size
Conditions: VM7Luc4E2 cells, ERE-luciferase, +ICI-182,780, 22 h; series mostly up to 92.4 µM; activation: at the top concentration
How it was run: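 Agonist-mode confirmation in the presence of the ER antagonist ICI-182,780 at 10.0nM final. Breast-derived VM7Luc4E2 reporter cells were exposed to compounds for 22hr, and ERE-driven luciferase was quantified by luminescence.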

Sequence of Estrogen receptor (Homo sapiens) (P03372 whole entry, looked up): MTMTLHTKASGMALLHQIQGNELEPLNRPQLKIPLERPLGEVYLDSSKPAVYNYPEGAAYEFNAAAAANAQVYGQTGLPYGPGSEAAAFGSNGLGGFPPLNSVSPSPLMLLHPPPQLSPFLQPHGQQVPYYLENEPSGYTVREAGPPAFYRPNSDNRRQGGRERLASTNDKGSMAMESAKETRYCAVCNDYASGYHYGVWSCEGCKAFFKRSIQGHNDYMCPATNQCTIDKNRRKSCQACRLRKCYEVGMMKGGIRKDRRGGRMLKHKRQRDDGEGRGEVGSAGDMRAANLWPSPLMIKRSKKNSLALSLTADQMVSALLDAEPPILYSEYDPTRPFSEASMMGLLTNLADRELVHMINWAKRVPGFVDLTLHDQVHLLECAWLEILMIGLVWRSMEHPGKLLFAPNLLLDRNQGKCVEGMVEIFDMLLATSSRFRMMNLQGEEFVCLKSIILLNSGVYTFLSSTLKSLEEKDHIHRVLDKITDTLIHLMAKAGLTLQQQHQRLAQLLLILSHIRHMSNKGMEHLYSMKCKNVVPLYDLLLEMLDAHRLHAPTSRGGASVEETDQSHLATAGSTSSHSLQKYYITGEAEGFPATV

Row | Structure (SMILES) | activation
39 | CC1(C)OC[C@@H](COC(=O)CCc2ccc(OC[C@@H](O)CNCCNC(=O)N3CCOCC3)cc2)O1 | 1.01% [at 42.5 µM] (inactive)
40 | CCC(C(=O)NC(=O)NC(C)=O)c1ccccc1 (centres undefined) | -1.71% [at 42.5 µM] (inactive)
41 | CC(C)(N)C#N | -2.6% (inactive)
42 | CN1C(C)(C)CC(O)CC1(C)C | -0.983% (inactive)
43 | [O-][n+]1cccc(CO)c1 | 0.132% [at 42.5 µM] (inactive)
44 | CCNC(=O)[C@@H]1CCCN1C(=O)[C@H](CCCN=C(N)N)NC(=O)[C@H](CC(C)C)NC(=O)CNC(=O)[C@H](Cc1ccc(O)cc1)NC(=O)[C@H](CO)NC(=O)[C@H](Cc1c[nH]c2ccccc12)NC(=O)[C@H](Cc1cnc[nH]1)NC(=O)[C@@H]1CCC(=O)N1 ([pGlu]HWSYGLRP-NHEt) | -0.388% [at 42.5 µM] (inactive)
45 | O=C(O)CCSCCC(=O)O | 0.21% (inactive)
46 | CC(COc1ccccc1)NN (centres undefined) | 0.269% [at 42.5 µM] (inactive)
47 | C=CC(=O)OCCCl | -2.04% (inactive)
48 | CCNS(=O)(=O)c1ccc(C)cc1 | 0.449% (inactive)
49 | CC(=O)NC(=O)c1ccccc1O | -0.0684% [at 42.5 µM] (inactive)
50 | OCCCCCO | 1.49% (inactive)
51 | O=C(CO)[C@@H](O)[C@H](O)[C@H](O)CO | -1% (inactive)
52 | C=CC(C)(CCC=C(C)C)OC(=O)CC (centres undefined) | -1.12% (inactive)
53 | Clc1cc(Cl)cc(Cl)c1 | 0.147% (inactive)
54 | CCCO[Si](OCCC)(OCCC)OCCC | 2.16% (inactive)
55 | C=COCC1CCC(COC=C)CC1 (centres undefined) | -1.3% (inactive)
56 | CN1CCC(=C2c3ccccc3CCc3cccnc32)CC1 | -1.96% [at 42.5 µM] (inactive)
57 | CCCCc1ccc2c(n1)[C@@H](c1ccc(OC)cc1C[C@H](C)C(=O)O)[C@H](C(=O)O)[C@H]2c1ccc2c(c1)OCO2 | -0.54% (inactive)
58 | CC(=O)c1ccc2ccccc2c1 | 0.239% (inactive)
59 | CC(C)c1ccc2ncccc2c1 | 0.221% (inactive)
60 | c1ccc(Cc2ccccc2)cc1 | 0.0071% (inactive)
61 | CN(C)CCCN(C)CCCN(C)C | -0.992% (inactive)
62 | O=S(=O)(O)c1cc(O)c(O)c(S(=O)(=O)O)c1 | -0.703% (inactive)
63 | O=[N+]([O-])c1cncn1CCN1CCOCC1 | -0.874% [at 42.5 µM] (inactive)
64 | CCOC(=O)OC(C)OC1=C(C(=O)Nc2ccccn2)N(C)S(=O)(=O)c2ccccc21 (centres undefined) | 0.933% [at 42.5 µM] (inactive)
65 | CCC(C)(CCCC(C)C)OC(C)=O (centres undefined) | 0.261% (inactive)
66 | CCN[C@H]1C[C@H](C)S(=O)(=O)c2sc(S(N)(=O)=O)cc21 | 0.197% [at 42.5 µM] (inactive)

Test system: not listed separately
Test: qHTS assay to identify small molecule agonists or antagonists of the thyroid stimulating hormone receptor (TSHR) signaling pathway - wild type cell line counter screen (AID 1259384)
Conditions: HEK293 wild type, cAMP HTRF counter-screen, hits give high values; series mostly up to 92.4 µM; cAMP activity change: at the top concentration
How it was run: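 Wild-type HEK293 cells were plated 18 h at 37 C/5% CO2, pin-dosed with compound plus Ro20-1724 medium, held 30 min at room temperature, then given cAMP-d2 and anti-cAMP-cryptate; fluorescence was read after 1 h. Fifteen concentrations, triplicate.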

Row | Structure (SMILES) | cAMP activity change
67 | CC1(C)OC[C@@H](COC(=O)CCc2ccc(OC[C@@H](O)CNCCNC(=O)N3CCOCC3)cc2)O1 | -1.33% [at 42.5 µM] (inactive)
68 | CCC(C(=O)NC(=O)NC(C)=O)c1ccccc1 (centres undefined) | 0.682% [at 42.5 µM] (inactive)
69 | CC(C)(N)C#N | 0.764% (inactive)
70 | CN1C(C)(C)CC(O)CC1(C)C | 2.17% (inactive)
71 | O=C(c1ccccc1)C1(O)CCCCC1 | 0.793% (inactive)
72 | [O-][n+]1cccc(CO)c1 | -1.87% [at 42.5 µM] (inactive)
73 | CCNC(=O)[C@@H]1CCCN1C(=O)[C@H](CCCN=C(N)N)NC(=O)[C@H](CC(C)C)NC(=O)CNC(=O)[C@H](Cc1ccc(O)cc1)NC(=O)[C@H](CO)NC(=O)[C@H](Cc1c[nH]c2ccccc12)NC(=O)[C@H](Cc1cnc[nH]1)NC(=O)[C@@H]1CCC(=O)N1 ([pGlu]HWSYGLRP-NHEt) | -8.15% [at 42.5 µM] (inactive)
74 | CC(C)CC(C)(N)C#N (centres undefined) | 5.18% (inactive)
75 | O=C(O)CCSCCC(=O)O | -0.432% (inactive)
76 | CC(COc1ccccc1)NN (centres undefined) | 3.91% [at 42.5 µM] (inactive)
77 | C=CC(=O)OCCCl | 3.84% (inactive)
78 | NS(=O)(=O)Cc1noc2ccccc12 | -2.05% [at 42.5 µM] (inactive)
79 | CC(=O)NC(=O)c1ccccc1O | -8.04% [at 42.5 µM] (inactive)
80 | OCCCCCO | 0.864% (inactive)
81 | O=C(CO)[C@@H](O)[C@H](O)[C@H](O)CO | -1.02% (inactive)
82 | C=CC(C)(CCC=C(C)C)OC(=O)CC (centres undefined) | -6.14% (inactive)
83 | CN(C)[C@@H]1C(=O)C(C(=O)NCN2CCCC2)=C(O)[C@@]2(O)C(=O)C3=C(O)c4c(O)cccc4[C@@](C)(O)C3C[C@@H]12 (some centres undefined) | -3.11% [at 42.5 µM] (inactive)

Row | Structure (SMILES) | cAMP activity change
84 | Clc1cc(Cl)cc(Cl)c1 | -3.52% (inactive)
85 | O=C1CCCCCCCCCCCCCCO1 | -0.724% (inactive)
86 | CCCO[Si](OCCC)(OCCC)OCCC | 2.64% (inactive)
87 | C=COCC1CCC(COC=C)CC1 (centres undefined) | 4.98% (inactive)
88 | O=Cc1cccc(Br)c1 | -1.13% (inactive)
89 | C[N+](C)(CCOc1ccccc1)Cc1cccs1 | 0.73% [at 42.5 µM] (inactive)
90 | CN1CCC(=C2c3ccccc3CCc3cccnc32)CC1 | 4.5% [at 42.5 µM] (inactive)
91 | CCCCc1ccc2c(n1)[C@@H](c1ccc(OC)cc1C[C@H](C)C(=O)O)[C@H](C(=O)O)[C@H]2c1ccc2c(c1)OCO2 | 4.83% (inactive)
92 | CC(=O)c1ccc2ccccc2c1 | 4.91% (inactive)
93 | CN(C)CCCN(C)CCCN(C)C | -0.589% (inactive)
94 | O=[N+]([O-])c1cncn1CCN1CCOCC1 | 1.53% [at 42.5 µM] (inactive)
95 | CCOC(=O)OC(C)OC1=C(C(=O)Nc2ccccn2)N(C)S(=O)(=O)c2ccccc21 (centres undefined) | -4.36% [at 42.5 µM] (inactive)
96 | CCC(C)(CCCC(C)C)OC(C)=O (centres undefined) | -1.11% (inactive)
97 | CC1(C)[C@@H]2CC[C@@]1(C)[C@H](O)C2 | -2.56% (inactive)
98 | CCN[C@H]1C[C@H](C)S(=O)(=O)c2sc(S(N)(=O)=O)cc21 | 2.35% [at 42.5 µM] (inactive)
99 | O=CN(CCO)CCO | -3.64% (inactive)
